PubChem BioAssay
For some assays here: Measured potencies and affinities stand elsewhere. Active and inactive are the calls of the source. Unless noted, the limit is not given here; nearly all actives have IC50 up to about 0.98 µM.

system: not listed separately; assay: inhibition of 3D7 malaria parasite growth – strain 3D7 (AID 2306; call rule not given here;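 also: 0% = DMSO wells and 100% = chloroquine plus artemisinin control wells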); details: P. falciparum 3D7 erythrocytic growth, LDH absorbance, 72 h; at 2 µM; active compounds read high

Structure (SMILES) | growth inhibition
CCCC(=O)Nc1ccc(OCCN(Cc2ccccc2OC(F)(F)F)c2ccc(C(F)(F)F)c(C#N)c2)cc1 | 85% (active)
CC(C)c1cccc(OCC2CCN(c3ncc(C(=O)Nc4ccccc4)cc3Cl)CC2)c1 | 89% (active)
CN(C)C(=O)c1cc(CNCc2ccccc2)ccc1-c1cccc(CNCc2ccc(-c3ccccc3)cc2)c1 | 90% (active)
O=C(Nc1ccc(C(=O)N(Cc2ccc3c(c2)OCO3)C2CCCC2)cc1)c1cccs1 | 97% (active)
CN1CCN(c2cc(NC(=O)Nc3ccc(-c4ccncc4)c(Cl)c3)ccc2Br)CC1 | 101% (active)
COc1ccc2nccc([C@@H](O)CN3CCC(NCc4cc5ccccn5n4)CC3)c2c1 | 99% (active)
CCCCN1CCN(CC(O)CNC(=O)Nc2ccc(Cl)cc2)CC1 (stereo not drawn) | 101% (active)
CCCC(CNCc1cccc(OCC)c1)CNc1cc(=O)c2ccccc2[nH]1 (stereo not drawn) | 101% (active)
NS(=O)(=O)c1cccc(-c2ccc3c(=O)[nH]cnc3c2)c1 | 99% (active)
Cc1c(Oc2ccc(-n3ccnc3)cc2)ncnc1N1CCC2(CC1)CNCc1ccccc12 | 95% (active)
CCOC(=O)N[C@@H]1CN[C@@H](C#Cc2cc3c(Nc4ccc(OCc5cccc(F)c5)c(Cl)c4)ncnc3s2)C1 | 86% (active)
Cc1cccc2[nH]c(-c3ccc(-c4cccc(NC(=O)Nc5ccsc5)c4)s3)nc12 | 100% (active)
CC(CNc1nc(NCC(c2ccccc2)c2ccccc2)c2[nH]cnc2n1)c1ccccc1 (stereo not drawn) | 93% (active)
c1cc2c3c(cccc3c1)NC(CCCCCCCCC1=Nc3cccc4cccc(c34)N1)=N2 | 93% (active)
Clc1ccc(-c2[nH]c3ccccc3c2CN2CCC(N3CCCCC3)CC2)cc1 | 93% (active)
N#Cc1ccc2[nH]cc(CN3CCC4(CC3)CN(CCNCc3ccccc3)C(=O)CO4)c2c1 | 98% (active)
COc1ccc2cc(C(c3nnnn3CC3CCCO3)N3CCc4ccccc43)c(=O)[nH]c2c1 (stereo not drawn) | 94% (active)
CC1CN(c2ccc(NC(=O)c3cccs3)cc2)CCN1Cc1cccc(F)c1 (stereo not drawn) | 96% (active)
NC1=NC(c2ccccc2)N(c2ccccc2)C(N)=N1 (stereo not drawn) | 96% (active)
Cc1[nH]c2ccccc2c1C1CCN(CCCCNC(=O)c2ccc(-c3ccc(C#N)cc3)cc2)CC1 | 101% (active)
Cc1nc2nc(N)nc(N)c2c(C)c1Cc1cccc(C(F)(F)F)c1 | 89% (active)
O=C(Nc1ccc2nc(-c3ccccc3)[nH]c2c1)c1cc(-c2ccc3c(c2)OCCO3)n[nH]1 | 100% (active)
CC1(C)CN(CCC2CCC(NC(=O)/C=C/c3ccccc3F)CC2)Cc2ccc(C#N)cc21 (stereo not drawn) | 89% (active)
COc1cc(NC(=O)/C=C/c2cc3ccccc3n2C)ccc1OCCN(C(C)C)C(C)C | 99% (active)
O=C(Nc1ccc2ccccc2n1)c1ccccc1-c1ccccc1 | 90% (active)
COc1cc(NC(=O)c2sc(-c3ccc(Cl)cc3)cc2NC(=O)c2cccc(N(C)C)c2)ccc1OCCN1CCCC1 | 99% (active)
COc1cc(NC(=O)/C=C/c2cc(F)cc(F)c2F)cc(OCCN2CCN(CCN3CCOCC3)CC2)c1 | 102% (active)
CCOC(=O)c1ccc(NC(=O)N[C@@H](Cc2ccccc2)C(=O)NC2CCN(Cc3ccc(O)c(OC)c3)C2)cc1 (stereo partly drawn) | 88% (active)

target: Calcium-dependent protein kinase 1 (Plasmodium falciparum (isolate 3D7)) (UniProt P62344); assay: PfCDPK1 kinase inhibitors, biochemical, TCAMS library (AID 1159585); details: recombinant PfCDPK1, Kinase-Glo ATP depletion luminescence;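 also: inhibitors leave more ATP so luminescence rises with inhibition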
Sequence (P62344 whole entry, looked up): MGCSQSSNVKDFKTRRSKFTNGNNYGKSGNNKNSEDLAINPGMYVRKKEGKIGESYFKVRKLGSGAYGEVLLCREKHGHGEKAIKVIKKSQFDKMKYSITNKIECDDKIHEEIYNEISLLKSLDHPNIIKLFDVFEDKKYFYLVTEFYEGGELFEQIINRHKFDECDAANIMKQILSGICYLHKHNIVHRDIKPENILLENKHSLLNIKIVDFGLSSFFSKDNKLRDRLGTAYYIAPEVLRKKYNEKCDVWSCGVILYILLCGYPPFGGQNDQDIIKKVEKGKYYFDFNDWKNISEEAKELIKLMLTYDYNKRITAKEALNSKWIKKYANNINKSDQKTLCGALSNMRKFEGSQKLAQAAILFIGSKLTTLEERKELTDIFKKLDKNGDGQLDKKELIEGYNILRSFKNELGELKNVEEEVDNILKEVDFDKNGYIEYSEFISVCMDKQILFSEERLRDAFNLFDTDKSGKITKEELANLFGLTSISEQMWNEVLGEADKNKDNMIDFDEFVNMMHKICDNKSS

Structure (SMILES) | outcome
C[C@@H]1CC[C@H](NC(=O)[C@H](CC2CCCC2)NC(=O)N2CCNCC2)C(=O)CN1S(=O)(=O)c1ccccn1 | inactive
O=C(Nc1cccc(C(F)(F)F)c1)c1cccc(S(=O)(=O)NCC2CCN(CC3CCCCC3)CC2)c1 | inactive
CCc1cn2c3c(cc(C(=O)N[C@@H](Cc4ccccc4)[C@H](O)CNC(C)C)cc13)N(C)S(=O)(=O)C2 | inactive
O=C(NCCc1cccc(F)c1)c1ccc(N2CCN(c3ccncc3)CC2)cn1 | inactive
CCc1cn2c3c(cc(C(=O)N[C@@H](Cc4ccccc4)[C@H](O)CNC4CC4)cc13)N(CC)S(=O)(=O)CC2 | inactive
CC(C)(CNCc1cccc(Oc2ccccc2)c1)c1nc(-c2ccc(Cl)c(O)c2)c(-c2ccnc(N)n2)[nH]1 | inactive
O=C(Nc1cccc(CN2CCCN(Cc3ccc(O)cc3)CC2)c1)c1cc2ccccc2s1 | inactive
Cc1nc(-c2cccc(Nc3nccc(NCC(O)c4ccccc4C(F)(F)F)n3)c2)cs1 (stereo not drawn) | inactive
O=C(CCc1ccccc1)N[C@H](Cc1c[nH]c2ccccc12)C(=O)N1CCC(NCc2ccc3c(c2)Cc2ccccc2-3)CC1 | inactive
Cc1nn(CC(C)C)c2sc(C(=O)N3CCN(S(=O)(=O)c4ccc(C#N)cc4)CC3)cc12 | inactive
Cc1cnc(C(=O)Nc2ccc3c(c2)CCCN(Cc2c[nH]c4cnccc24)C3)cn1 | inactive
COc1ccc(-n2ccnc2SCC(=O)Nc2cc(C(F)(F)F)ccc2Cl)c(OC)c1 | inactive
CCCC(=O)Nc1ccc(OCCN(Cc2ccccc2OC(F)(F)F)c2ccc(C(F)(F)F)c(C#N)c2)cc1 | inactive
CC(C)c1cccc(OCC2CCN(c3ncc(C(=O)Nc4ccccc4)cc3Cl)CC2)c1 | inactive
CN(C)C(=O)c1cc(CNCc2ccccc2)ccc1-c1cccc(CNCc2ccc(-c3ccccc3)cc2)c1 | inactive
O=C(Nc1ccc(C(=O)N(Cc2ccc3c(c2)OCO3)C2CCCC2)cc1)c1cccs1 | inactive
CN1CCN(c2cc(NC(=O)Nc3ccc(-c4ccncc4)c(Cl)c3)ccc2Br)CC1 | inactive
COc1ccc2nccc([C@@H](O)CN3CCC(NCc4cc5ccccn5n4)CC3)c2c1 | inactive
CCCCN1CCN(CC(O)CNC(=O)Nc2ccc(Cl)cc2)CC1 (stereo not drawn) | inactive
CCCC(CNCc1cccc(OCC)c1)CNc1cc(=O)c2ccccc2[nH]1 (stereo not drawn) | inactive

Structure (SMILES) | outcome
NS(=O)(=O)c1cccc(-c2ccc3c(=O)[nH]cnc3c2)c1 | inactive
Cc1c(Oc2ccc(-n3ccnc3)cc2)ncnc1N1CCC2(CC1)CNCc1ccccc12 | inactive
CCOC(=O)N[C@@H]1CN[C@@H](C#Cc2cc3c(Nc4ccc(OCc5cccc(F)c5)c(Cl)c4)ncnc3s2)C1 | inactive
Cc1cccc2[nH]c(-c3ccc(-c4cccc(NC(=O)Nc5ccsc5)c4)s3)nc12 | inactive
CC(CNc1nc(NCC(c2ccccc2)c2ccccc2)c2[nH]cnc2n1)c1ccccc1 (stereo not drawn) | inactive
c1cc2c3c(cccc3c1)NC(CCCCCCCCC1=Nc3cccc4cccc(c34)N1)=N2 | inactive
Clc1ccc(-c2[nH]c3ccccc3c2CN2CCC(N3CCCCC3)CC2)cc1 | inactive
N#Cc1ccc2[nH]cc(CN3CCC4(CC3)CN(CCNCc3ccccc3)C(=O)CO4)c2c1 | inactive
COc1ccc2cc(C(c3nnnn3CC3CCCO3)N3CCc4ccccc43)c(=O)[nH]c2c1 (stereo not drawn) | inactive
CC1CN(c2ccc(NC(=O)c3cccs3)cc2)CCN1Cc1cccc(F)c1 (stereo not drawn) | inactive
NC1=NC(c2ccccc2)N(c2ccccc2)C(N)=N1 (stereo not drawn) | inactive
Cc1[nH]c2ccccc2c1C1CCN(CCCCNC(=O)c2ccc(-c3ccc(C#N)cc3)cc2)CC1 | inactive
Cc1nc2nc(N)nc(N)c2c(C)c1Cc1cccc(C(F)(F)F)c1 | inactive
O=C(Nc1ccc2nc(-c3ccccc3)[nH]c2c1)c1cc(-c2ccc3c(c2)OCCO3)n[nH]1 | inactive
CC1(C)CN(CCC2CCC(NC(=O)/C=C/c3ccccc3F)CC2)Cc2ccc(C#N)cc21 (stereo not drawn) | inactive
COc1cc(NC(=O)/C=C/c2cc3ccccc3n2C)ccc1OCCN(C(C)C)C(C)C | inactive
O=C(Nc1ccc2ccccc2n1)c1ccccc1-c1ccccc1 | inactive
COc1cc(NC(=O)c2sc(-c3ccc(Cl)cc3)cc2NC(=O)c2cccc(N(C)C)c2)ccc1OCCN1CCCC1 | inactive
COc1cc(NC(=O)/C=C/c2cc(F)cc(F)c2F)cc(OCCN2CCN(CCN3CCOCC3)CC2)c1 | inactive
CCOC(=O)c1ccc(NC(=O)N[C@@H](Cc2ccccc2)C(=O)NC2CCN(Cc3ccc(O)c(OC)c3)C2)cc1 (stereo partly drawn) | inactive
